Screening data deposited in PubChem by National Center for Advancing Translational Sciences (NCATS).
Shown is part of a subset that was picked to be rich in hits.
Pf Dd2 inh: qHTS Primary assay for Inhibitors of Plasmodium falciparum Dd2 growth in vitro. P. falciparum Dd2 growth, SYBR Green, 72 h. Potency, µM (doses to about 28.9 µM), without a hit: at the top dose activity, negative = inhibition, most hits filed as inhibitors. 120,000 tested, 4.3% active; active = well fitted inhibition curve with a large enough effect;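 note: plate controls were DMSO vehicle for no effect and reference drug for full effect; nearly all actives have a fitted effect of over 65% in size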
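Infected erythrocytes (Dd2, 0.3% parasitemia, 2.5% hematocrit final) are added to compound in RPMI-1640/Albumax II medium, grown 72 h at 37C in low oxygen, then lysed with saponin/Triton-X containing SYBR Green and read by fluorescence.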
* hit, by the source's call; i = inactive; [ ] = remark or other dose. Potency is the fitted concentration of half-maximal effect.

SMILES | Pf Dd2 inh
CCCNC(=O)N1CCC(c2noc(COc3ccc(F)cc3)n2)C1 (configuration not stated) | -29%
CC1CCC2(CC1)NC(=O)N(CC(=O)NCc1cccc(Br)c1)C2=O (configuration not stated) | i
CN(C)C(=O)c1ccc(OC2CCN(C(=O)c3ccc(Br)cc3)CC2)nc1 | -28%
CC(=O)NC[C@@H]1C=C(C)[C@H](CC(=O)N2CCN(C(C)=O)CC2)C[C@H]1C(C)C | -12%[44.1 µM]
O=C(c1ccn[nH]1)N1CCCC(Cn2c(C3CC3)nc3cccnc32)C1 (configuration not stated) | -12%
CCOC(=O)Cn1c(=O)n(-c2ccccc2OC)c2nc(-c3ccccc3C)nc(C(N)=O)c21 | 10µM*
COc1ccc(C(=O)NC[C@H]2C[C@@H]3CCN2C[C@@H]3c2cc(-c3ccccc3Br)nc(C)n2)cc1 | 7.1µM*
O=C(O)CCCC(=O)N[C@H]1CO[C@H]2[C@@H]1OC[C@@H]2Nc1nccc(-c2ccc3c(c2)OCO3)n1 | -25%
CC(=O)NC[C@H]1C[C@@H]2CCN1C[C@@H]2c1cc(-c2ccccc2)nc(C)n1 | i
Cn1ccnc1C(=O)N1CCC(Oc2cccc(F)c2)C1 (configuration not stated) | 7.9µM*
O=C(Cc1c[nH]c2ncc(-c3cccnc3)cc12)Nc1ccc(C(F)(F)F)cc1 | -25%[44.1 µM]
CN(Cc1cc(C2CC2)on1)Cc1nnc(C2CC(N)C2)n1C1CC1 (configuration not stated) | -30%
Cc1cc(CN(C)C2CCc3ccccc32)no1 (configuration not stated) | -1%[44.1 µM]
CCCS(=O)(=O)c1nc(S(=O)(=O)c2ccc(C)cc2)c(NCC(C)C)s1 | 8.9µM*
CCC(=O)N1CCc2cc(Br)cc(S(=O)(=O)N3CCCC(C(=O)Nc4ccc(OC)cc4OC)C3)c21 (configuration not stated) | 19%
CNC(=O)[C@@H]1CN(Cc2ccccc2OC(F)(F)F)C[C@H]1CO | 6%
CCOc1ccc(-c2cn3c(n2)sc2cc(C(=O)NCCCN4CCCCCC4)ccc23)cc1 | 2.2µM*
COc1ccc(-n2nc3n(c2=O)CCN(Cc2ccc(F)cc2)C3)cc1 | 11%
Cc1cc(CN2CCN(c3cccc(C)c3C)CC2)cs1 | -20%
Clc1ccc(-c2cnc([C@@H]3COCCN3C3CCC3)[nH]2)cc1 | i
CCn1nc(CNC(=O)C2CC3(CCNCC3)CN2)c2ccccc21 (configuration not stated) | -5%
Cc1ccc(C(=O)NC[C@H]2C[C@@H]3CCN2C[C@@H]3c2cc(-c3ccccc3Br)nc(C)n2)cc1 | -9%
COCCn1nc2n(c1=O)CCN(C(=O)c1cncc(Br)c1)CC2 | 52%
COCCNC(=O)C1COC2(CCN(C(=O)c3ccccc3C)CC2)N1C(=O)c1cccc(OC)c1 (configuration not stated) | 0%
O=S(=O)(c1cccnc1)N1CCC(OC2CCN(Cc3cccnc3)CC2)CC1 | -20%
SMILES | Pf Dd2 inh
COc1ccc(C(=O)NC[C@@H]2C=C(C)[C@H](CC(=O)O)C[C@H]2C(C)C)cc1 | -5%[44.1 µM]
O=C(NC1CCN(Cc2ccccc2)CC1)[C@H]1CN(Cc2ccccc2)C[C@H]1C(=O)O | -29%
COc1cccc(CC(=O)N2CCCN(c3cc(-c4ccccc4)[nH]n3)CC2)c1 | i
Cc1ccc(NC(=O)c2nnn(Cc3ccccc3)c2N)cc1C | 6%
CCOc1ccccc1NC(=O)N1CC(C)Oc2ccc(Cl)cc21 (configuration not stated) | 15%
COCCN1C(=O)c2cccn2CC1CNC(=O)CCc1ccccc1 (configuration not stated) | -11%
Cc1cc(OCC(=O)c2ccc3c(c2)N(CC(=O)NCC2CCCO2)C(=O)CO3)ccc1C(C)C (configuration not stated) | i
COCCN1CCCCCC(O)c2cc(C(=O)NCc3cc(F)cc(F)c3)ccc21 (configuration not stated) | 13µM*
CCOC(=O)C1CCCCN1C(=O)c1cn(C(c2ccccc2)c2ccccc2)nn1 (configuration not stated) | -14%
O=C(O)CCCC(=O)N1Cc2ccccc2CC2(CCCCN2CCc2ccccc2)C1 (configuration not stated) | -20%
O=C(c1ccc2c(c1)OCO2)N1CCC(N2Cc3ccccc3C2=O)CC1 | 22%
CCN(C(=O)CSc1nnc(-c2ccc(Cl)cc2)o1)c1ccccc1 | 5%
OC1(CN2CCN(C(c3ccccc3)c3ccccc3)CC2)CNCCOC1 (configuration not stated) | 6.3µM*
O=C(CN1CCC2(CC1)NC(=O)CC2C(=O)O)NCc1ccco1 (configuration not stated) | 1%
O=C(Cc1c[nH]c2ccccc12)N1CCC(Oc2ccc(-c3noc(C4CC4)n3)cc2)C1 (configuration not stated) | 0%[5.79 µM]
Cc1nc(-c2ccco2)cc([C@H]2CN3CC[C@H]2C[C@@H]3CNS(C)(=O)=O)n1 | i
Cc1cccc(CN2C[C@@H]3C(C(=O)Nc4ccccc4)=NO[C@@H]3C2)c1 | -25%[44.1 µM]
CC(=O)Nc1ccc(CN2CCCC3(CN[S+](=O)([O-])c4ccccc4N3)C2)cc1 (configuration not stated) | -18%
Cc1ccc(-c2cc(C(=O)N3CCC4(CC(=O)NC4=O)C3)n[nH]2)o1 (configuration not stated) | -9%
CC(=O)NCC(=O)N1CCC(N2C(=O)C(OCC3CC3)C23CCCCC3)CC1 (configuration not stated) | -21%
COCCn1cnnc1C(C)NC(=O)c1cn(C2CCC(N)CC2)nn1 (configuration not stated) | -10%
COc1ccc2[nH]c3c(c2c1)CCNC31CCN(C(=O)C(C)C)CC1 | i
CCC(C)S(=O)(=O)c1oc(-c2cccs2)nc1S(=O)(=O)c1ccccc1 (configuration not stated) | 13µM*
CCOC(=O)c1[nH]c2c(c1Cc1ccccc1C)C(=O)CC(c1cc(OC)ccc1OC)C2 (configuration not stated) | 5µM*
COc1ccc(-c2cc([C@H]3CN4CC[C@H]3C[C@@H]4CNC(=O)NC(C)C)nc(C)n2)cc1OC | i
SMILES | Pf Dd2 inh
CC(C)N1C(=O)CO[C@H](c2ccc(NC(=O)NCc3ccccc3)cc2)[C@H]1CO | -30%[44.1 µM]
O=C1CC2(CCN(C(=O)c3ccc(C(F)(F)F)cc3)CC2)Oc2cc(Cl)ccc21 | -4%
COc1ccc(CN2Cc3[nH]cnc3C[C@H]2c2nc(Cc3ccccc3)no2)cc1 | -24%[44.1 µM]
CCOCCn1cnc(-c2ccccc2)c1-c1cccc(C#N)c1 | i
O=C(CSc1nc(=O)[nH]c2c1CCCC2)NCc1ccccc1 | 25%
CCN(CC)CCCNc1sc(S(=O)(=O)c2ccccc2)nc1S(=O)(=O)c1ccc(Cl)cc1 | 5.6µM*
Cn1ccc(C(=O)N2CCC(c3nnc4n3C(C(=O)NCCc3ccc(Cl)cc3)CC4)CC2)n1 (configuration not stated) | 12%
CCc1nnc([C@@H]2CC(F)(F)CN2C(=O)CCn2cc(C)cn2)o1 | 5%
Cc1nc(-c2ccco2)cc([C@H]2CN3CC[C@H]2C[C@@H]3CNCc2ccccc2)n1 | 1.1µM*
Cc1cccc(CCNC(=O)CCc2nc(C3CCCN3S(C)(=O)=O)no2)c1 (configuration not stated) | 41%
Cn1nc(C2CCCN2)c2c(C(=O)N3CCOCC3)cc(C3CC3)nc21 (configuration not stated) | 0%
COc1ccccc1C(=O)N1CCC2(CC1)c1nccn1-c1ccccc1CN2C | i[5.79 µM]
